Screening results (PubChem)
Compounds with a hit are over-represented: about 2.1% of the library has one in this group of screens.
KLF5 inh: kruppel-like factor 5 inhibition | inhibition, % at 5 µM | actives 0.23% (n = 290,000) | DLD-1 KLF5 promoter-luciferase reporter, luminescence;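 active = inhibition above a per-plate limit of that plate's mean compound inhibition plus 3 SD, cut at about 60% in these data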;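 note: 0% = DMSO wells and 100% = LY294002 at 200 µM; higher means less KLF5 promoter-driven luciferase light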
aSyn UTR inh: MLPCN primary screen, SNCA 5' untranslated region. alpha-synuclein 5'UTR reporter, inhibitor activity. inhibition, % (tested at 7.5 µM). actives 0.82% (n = 300,000); in the data active = inhibition above about 60%; inconclusive = no clear call, values can overlap the other calls;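 note: H4 neuroglioblastoma cells stably carrying SNCA 5'UTR luciferase fusion; 0% = DMSO wells and 100% = positive control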
IEC-6 tox: counter-screen for KLF5 inhibitors: cytotoxicity in IEC-6 cells. IEC-6 cytotoxicity, luminescence viability. inhibition, % at 5 µM. actives 0.78% (n = 290,000). AID 1825; in the data active = inhibition above about 22%;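 note: 0% = plate median of test compound wells and 100% = cytotoxic reference compound wells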
APP transl inh: APP translation inhibition; actives 0.82% (n = 190,000); inhibition, % at 2 µM; SH-SY5Y APP 5'UTR-luciferase reporter, luminescence;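 active = inhibition above a set limit, derived from the sample mean plus 3 SD, cut at about 45% in these data; inconclusive = one replicate passes the limit while the other fails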
Ba/F3 V617F tox: lowers viability of Ba/F3 cells expressing EpoR and JAK2V617F | actives 1.1% (n = 220,000) | ATP luminescence | inhibition, % at 5.6 µM;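 active = inhibition above the campaign mean plus 3 SD over all tested compounds, cut at about 24% in these data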;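 note: cytokine-independent growth of Ba/F3 cells driven by EpoR plus mutant JAK2; 0% = DMSO-treated cells and 100% = JAK inhibitor I control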
BaF3 parental: reduces parental Ba/F3 cell viability, JAK2V617F counter-screen. CellTiter-Glo ATP luminescence. inhibition, % at 5.6 µM. actives 1.1% (n = 220,000). AID 1486;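 active = inhibition above a per-campaign cutoff, the mean inhibition of all tested compounds plus 3 SD, cut at about 27% in these data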;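 note: 0% = DMSO wells and 100% = JAK Inhibitor I control wells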
An asterisk follows results filed as active; ? = inconclusive; . = not tested or not shown.

SMILES	KLF5 inh	aSyn UTR inh	IEC-6 tox	APP transl inh	Ba/F3 V617F tox	BaF3 parental
O=C(NCc1nnc(SCC(=O)N2CCN(c3ccccc3)CC2)o1)c1c(F)cccc1F	-10	4	-2	.	.	.
COc1ccc(-c2nsc3c(N4CCCC4)ncnc23)cc1	-127	70*	2	-156	7	3
CC1CN(c2ccc([N+](=O)[O-])c(NCCOc3ccc(Cl)cc3)c2)CC(C)N1 (stereo unspecified)	-16	104*	-2	.	.	.
Cn1c(=O)[nH]c(=O)c2c1nc1n2CC(O)CN1c1ccccc1 (stereo unspecified)	2	2	-4	.	.	.
COc1ccc(/C=N/NC(=O)c2nc(-c3ccccc3)n(-c3ccccc3)n2)cc1	-16	26	-5	12	-1	3
O=C(C[n+]1cc(-c2ccccc2)n2c1CCC2)OCc1ccccc1	-18	10	5	-1	1	3
Cc1ccc(C2(C)NC(=O)N(CC(=O)Nc3nc(-c4ccccn4)cs3)C2=O)cc1 (stereo unspecified)	.	80*	.	.	.	.
COc1ccc(-c2nnc(NC(=O)c3ccc4c(c3)OCCO4)o2)cc1	9	105*	6	.	.	.
Cc1ccc(C(=O)OC(C)CN2C(C)CCCC2C)cc1 (stereo unspecified)	16	-37	-1	.	.	.
NS(=O)(=O)c1ccc(-c2ccc(/C=N/NC(=O)c3ccc([N+](=O)[O-])cc3)o2)cc1	6	-12	4	.	-1	50*
Cc1ccc(C(=O)NC(=S)/C=C2\N(C)c3ccccc3C2(C)C)cc1	-17	1	-1	-5	4	36*
CCOc1ccc(-c2cc(CCCC(=O)NCCc3ccc(OC)c(OC)c3OC)no2)cc1	-34	?	1	12	-6	6
COc1ccccc1-c1nnc(NC(=O)c2ccc3c(c2)OCO3)s1	-42	45	1	46*	-2	1
CCN(CC)CCNC(=O)c1ccc(NC(=O)c2ccc(F)cc2F)cc1	-4	0	-7	13	-2	-1
Cn1c(COc2ccccc2O)[n+](C)c2ccccc21	-14	12	6	.	.	.
CC(=O)N1CCc2c(sc(NC(=O)c3ccc(S(=O)(=O)N(C)C)cc3)c2C#N)C1	-25	5	-5	4	-2	4
CC(=O)c1ccc(NC(=S)N(CCCN(C)C)Cc2ccccc2)cc1	-29	-16	3	.	-5	2
O=C(NC(c1ccc(Cl)cc1)c1cc(Cl)c2cccnc2c1O)c1cccnc1 (stereo unspecified)	-14	98*	5	79*	4	9
COc1cccc(-c2nc(-c3ccccc3)no2)c1	-11	-60	4	-128	-5	1
CC1C/C(=C\c2cccnc2)C(=O)/C(=C/c2cccnc2)C1 (stereo unspecified)	20	.	14	96*	7	-5
CC1CN(c2ccc([N+](=O)[O-])c(NCCOc3ccccc3)c2)CC(C)N1 (stereo unspecified)	-35	-21	5	.	.	.
CCOc1cc(NC(=S)NC)c(OCC)cc1NC(=O)c1ccc(OC)cc1	7	-10	2	-1	1	6
COc1cccc(N2CCN(c3ncnc4c3[nH]c3ccccc34)CC2C)c1 (stereo unspecified)	-9	-73	-2	0	0	10
Cc1cc(C2=NNC(=NC3CC3)SC2)c(C)n1-c1ccccc1F	-16	99*	6	70*	-1	4
CCCCCCCOc1ccc(OC(=O)c2cccnc2)cc1	-18	23	13	-3	58*	44*
SMILES	KLF5 inh	aSyn UTR inh	IEC-6 tox	APP transl inh	Ba/F3 V617F tox	BaF3 parental
O=C(CSc1n[nH]c(-c2ccccn2)n1)Nc1ccc(F)cc1	22	73*	13	.	.	.
Cc1cccc(C(=O)Oc2c(Br)cc(Br)cc2/C=N/NC(=O)c2ccncc2)c1	-20	5	2	.	.	.
CCOc1ccccc1CNC(=O)C1CCN(c2nn3c(=O)cc(C)nc3s2)CC1	-1	10	4	.	.	.
C[C@]12CCC(=O)CC1=CCC1C3CC=C(C#N)[C@@]3(C)CC[C@@]12O (stereo partly specified)	-18	25	-2	.	.	.
COc1ccc(Cn2c(C3CC3)nc3ccc(NC(C)=O)cc3c2=O)cc1	-99	-121	0	-142	-1	3
COc1ccc(C(=O)OCC(O)COC(=O)c2ccc(OC)cc2)cc1	.	-3	.	.	.	.
COc1ccc(CCNC(=S)N2CCC(C(=O)c3ccc(F)cc3)CC2)cc1OC	-10	30	5	48*	-3	-2
O=C(Nc1nc(-c2ccccc2)cs1)c1ccccc1NS(=O)(=O)c1ccc(F)cc1	21	63*	13	-2	23	46*
Cc1cccc(CN2C(=O)/C(=C\c3ccc(C(=O)NCCCN4CCN(C)CC4)cc3)Oc3ccccc32)c1	-31	95*	-9	.	.	.
CN(C(=O)COc1ncnc2sccc12)c1ccccc1	-4	.	-3	6	-2	5
CCn1c(C)[n+](Cc2ccccc2)c2ccc(C(=O)OC)cc21	-12	2	-7	-9	16	37*
O=c1c2ccccc2nc(-c2ccc(F)cc2)n1NCc1ccccc1O	-10	-14	-2	-11	-3	3
CCCCc1ccc(NC(=O)CSc2nnc(CNC(=O)c3ccco3)o2)cc1	-15	6	-13	.	.	.
Cc1cccc(Nc2nc(N)nc(-c3oc4ccccc4c3C)n2)c1	-63	-23	12	.	-5	4
O=C(/C=C/c1cccc([N+](=O)[O-])c1)n1cnc2ccccc21	-15	-41	2	51*	-1	1
CC(CNC(=O)c1ccc(OC2CCN(Cc3ccccn3)CC2)cc1)c1ccccc1 (stereo unspecified)	-40	-97	3	.	.	.
O=C(Nc1ccc2c(c1)nc1n2CCN(C2CCCCC2)C1)NC1CCCCC1	-22	-6	1	-8	7	30*
CCCCCCC(=O)c1c(C)[nH]c(C(=O)OCC)c1C	-38	-114	8	-18	0	41*
CC(Oc1coc(CN2CCN(C(=O)c3ccco3)CC2)cc1=O)c1ccccc1 (stereo unspecified)	.	-4	.	.	.	.
C#CCSc1nc2sc3c(c2c(=O)n1C)CCC3	1	-19	2	.	.	.
CCCCN(CCCC)C(=S)N/N=C/c1c(C)[nH]n(-c2ccccc2)c1=O	-1	93*	-6	2	-3	-1
CC(C)Cn1c([N+](=O)[O-])nc2c1c(=O)[nH]c(=O)n2C	-6	-20	-3	.	-2	-2
CC(NC(=O)CSc1ncccn1)c1ccc(Cl)cc1Cl (stereo unspecified)	-22	-2	-7	-8	-3	9
COc1ccc(C(=O)Nc2ccc3ccccc3c2)cc1OC	-190	-176	8	.	.	.
Cc1cccc(C(=O)NNS(=O)(=O)c2ccc(F)cc2)c1	-54	2	0	.	.	.
CCC(Oc1ccccc1)C(=O)Nc1cc(C)on1 (stereo unspecified)	1	6	1	5	-1	-3
